The labels stand for the following.
T1: RBFOX1 RRM RbFoxmut (Fox-RRM*) (Homo sapiens, UniProt Q9NWB1 109-208, R118D;E147R;N151S;E152T)
T1 sequence: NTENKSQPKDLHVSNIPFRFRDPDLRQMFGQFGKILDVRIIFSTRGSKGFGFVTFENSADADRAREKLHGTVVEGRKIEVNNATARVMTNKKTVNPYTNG

B1: UCCGUCA (DNA:RNA)
RNA: GGGAGACCGGAAUUCAGAUUGUCCUCCGUCAUUAAAUCCCGUCGUAGCCACCA
DNA 1: CAATCTGAATTCCGGTCTCCC
DNA 2: TGGTGGCTACGACGGGATT
B2: GUAGCCA (DNA:RNA)
RNA: B1 RNA with U25G, C26U, C27A, U29C
DNA 1: CAATCTGAATTCCGGTCTCCC
DNA 2: TGGTGGCTACGACGGGATT
B3: ACACUGG (DNA:RNA)
RNA: B1 RNA with U25A, C27A, G28C, C30G, A31G
DNA 1: CAATCTGAATTCCGGTCTCCC
DNA 2: TGGTGGCTACGACGGGATT
B4: CCCCAGA (DNA:RNA)
RNA: B1 RNA with U25C, G28C, U29A, C30G
DNA 1: CAATCTGAATTCCGGTCTCCC
DNA 2: TGGTGGCTACGACGGGATT
B5: UAAACAG (DNA:RNA)
RNA: B1 RNA with C26A, C27A, G28A, U29C, C30A, A31G
DNA 1: CAATCTGAATTCCGGTCTCCC
DNA 2: TGGTGGCTACGACGGGATT
B6: CACGGCC (DNA:RNA)
RNA: B1 RNA with U25C, C26A, U29G, A31C
DNA 1: CAATCTGAATTCCGGTCTCCC
DNA 2: TGGTGGCTACGACGGGATT
B7: GCCUUAA (DNA:RNA)
RNA: B1 RNA with U25G, G28U, C30A
DNA 1: CAATCTGAATTCCGGTCTCCC
DNA 2: TGGTGGCTACGACGGGATT
B8: GCCUCGU (DNA:RNA)
RNA: B1 RNA with U25G, G28U, U29C, C30G, A31U
DNA 1: CAATCTGAATTCCGGTCTCCC
DNA 2: TGGTGGCTACGACGGGATT
B9: GCCUUGC (DNA:RNA)
RNA: B1 RNA with U25G, G28U, C30G, A31C
DNA 1: CAATCTGAATTCCGGTCTCCC
DNA 2: TGGTGGCTACGACGGGATT
B10: GCCUGCG (DNA:RNA)
RNA: B1 RNA with U25G, G28U, U29G, A31G
DNA 1: CAATCTGAATTCCGGTCTCCC
DNA 2: TGGTGGCTACGACGGGATT
B11: GCCUUGA (DNA:RNA)
RNA: B1 RNA with U25G, G28U, C30G
DNA 1: CAATCTGAATTCCGGTCTCCC
DNA 2: TGGTGGCTACGACGGGATT
B12: GUCGGCC (DNA:RNA)
RNA: B1 RNA with U25G, C26U, U29G, A31C
DNA 1: CAATCTGAATTCCGGTCTCCC
DNA 2: TGGTGGCTACGACGGGATT
B13: GGCGGCC (DNA:RNA)
RNA: B1 RNA with U25G, C26G, U29G, A31C
DNA 1: CAATCTGAATTCCGGTCTCCC
DNA 2: TGGTGGCTACGACGGGATT
B14: GCCUUCA (DNA:RNA)
RNA: B1 RNA with U25G, G28U
DNA 1: CAATCTGAATTCCGGTCTCCC
DNA 2: TGGTGGCTACGACGGGATT
B15: GCCUUGU (DNA:RNA)
RNA: B1 RNA with U25G, G28U, C30G, A31U
DNA 1: CAATCTGAATTCCGGTCTCCC
DNA 2: TGGTGGCTACGACGGGATT
B16: GCCUUUU (DNA:RNA)
RNA: B1 RNA with U25G, G28U, C30U, A31U
DNA 1: CAATCTGAATTCCGGTCTCCC
DNA 2: TGGTGGCTACGACGGGATT
B17: GCUUGCC (DNA:RNA)
RNA: B1 RNA with U25G, C27U, G28U, U29G, A31C
DNA 1: CAATCTGAATTCCGGTCTCCC
DNA 2: TGGTGGCTACGACGGGATT
B18: GGCCUUG (DNA:RNA)
RNA: B1 RNA with U25G, C26G, G28C, C30U, A31G
DNA 1: CAATCTGAATTCCGGTCTCCC
DNA 2: TGGTGGCTACGACGGGATT
B19: AGUUUUA (DNA:RNA)
RNA: B1 RNA with U25A, C26G, C27U, G28U, C30U
DNA 1: CAATCTGAATTCCGGTCTCCC
DNA 2: TGGTGGCTACGACGGGATT
B20: UCGAAGU (DNA:RNA)
RNA: B1 RNA with C27G, G28A, U29A, C30G, A31U
DNA 1: CAATCTGAATTCCGGTCTCCC
DNA 2: TGGTGGCTACGACGGGATT
B21: GUCCUUU (DNA:RNA)
RNA: B1 RNA with U25G, C26U, G28C, C30U, A31U
DNA 1: CAATCTGAATTCCGGTCTCCC
DNA 2: TGGTGGCTACGACGGGATT
B22: CGACCAC (DNA:RNA)
RNA: GGGAGACCGGAAUUCAGAUUGUCCCGACCACUUAAAUCCCGUCGUAGCCACCA
DNA 1: CAATCTGAATTCCGGTCTCCC
DNA 2: TGGTGGCTACGACGGGATT
B23: AACACUU (DNA:RNA)
RNA: B22 RNA with C25A, G26A, A27C, C28A, A30U, C31U
DNA 1: CAATCTGAATTCCGGTCTCCC
DNA 2: TGGTGGCTACGACGGGATT
B24: ACAACGA (DNA:RNA)
RNA: B22 RNA with C25A, G26C, C28A, A30G, C31A
DNA 1: CAATCTGAATTCCGGTCTCCC
DNA 2: TGGTGGCTACGACGGGATT
B25: GGAGGAU (DNA:RNA)
RNA: B22 RNA with C25G, C28G, C29G, C31U
DNA 1: CAATCTGAATTCCGGTCTCCC
DNA 2: TGGTGGCTACGACGGGATT
B26: AAUCGAA (DNA:RNA)
RNA: B22 RNA with C25A, G26A, A27U, C29G, C31A
DNA 1: CAATCTGAATTCCGGTCTCCC
DNA 2: TGGTGGCTACGACGGGATT
B27: ACCAGCC (DNA:RNA)
RNA: B1 RNA with U25A, G28A, U29G, A31C
DNA 1: CAATCTGAATTCCGGTCTCCC
DNA 2: TGGTGGCTACGACGGGATT
B28: GCCCGCC (DNA:RNA)
RNA: B1 RNA with U25G, G28C, U29G, A31C
DNA 1: CAATCTGAATTCCGGTCTCCC
DNA 2: TGGTGGCTACGACGGGATT
B29: CGCCGCC (DNA:RNA)
RNA: B22 RNA with A27C, C29G, A30C
DNA 1: CAATCTGAATTCCGGTCTCCC
DNA 2: TGGTGGCTACGACGGGATT
B30: GCCUUGG (DNA:RNA)
RNA: B1 RNA with U25G, G28U, C30G, A31G
DNA 1: CAATCTGAATTCCGGTCTCCC
DNA 2: TGGTGGCTACGACGGGATT
B31: CGCCUUG (DNA:RNA)
RNA: B22 RNA with A27C, C29U, A30U, C31G
DNA 1: CAATCTGAATTCCGGTCTCCC
DNA 2: TGGTGGCTACGACGGGATT
B32: GUCCGCC (DNA:RNA)
RNA: B22 RNA with C25G, G26U, A27C, C29G, A30C
DNA 1: CAATCTGAATTCCGGTCTCCC
DNA 2: TGGTGGCTACGACGGGATT
B33: GCCAGCC (DNA:RNA)
RNA: B1 RNA with U25G, G28A, U29G, A31C
DNA 1: CAATCTGAATTCCGGTCTCCC
DNA 2: TGGTGGCTACGACGGGATT
B34: AGCCUUG (DNA:RNA)
RNA: B22 RNA with C25A, A27C, C29U, A30U, C31G
DNA 1: CAATCTGAATTCCGGTCTCCC
DNA 2: TGGTGGCTACGACGGGATT
B35: AGCAGCC (DNA:RNA)
RNA: B22 RNA with C25A, A27C, C28A, C29G, A30C
DNA 1: CAATCTGAATTCCGGTCTCCC
DNA 2: TGGTGGCTACGACGGGATT

Where a chain is given by its changes, count along the chain named. Whole data set: some 16,000 sequences, median “ka relative to ugcaugu” near 0.096, cut for the highest 2% near 0.35. Only a selection was taken, and the highest values are over-represented in it overall.

35 molecules from article PMC9911399, “Two distinct binding modes provide the RNA-binding protein RbFox with extraordinary sequence specificity” can be followed below.

The assay has as its target T1, RBFOX1 RRM RbFoxmut (Fox-RRM*). The assay is described as follows: EMSA; HiTS-Eq, 1 nM pool, 10 min; buffer printed only for the single-RNA assays: 10 mM Tris pH 7.5, 150 mM NaCl, 3.4 mM EDTA, 0.001% NP-40, 30 C. The settings on record: tags: His6 N-terminal (pET28a); label: 5' 32P. The essentials: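 A pool of RNA with 7 randomized nucleotides, 5′-radiolabelled and with DNA-annealed flanks, was equilibrated at 1 nM for 10 min in 50 µL with purified RbFox RRM, wild type or mutant, across increasing protein concentrations. Free RNA was separated by 8% native PAGE, excised, reverse-transcribed, barcoded by PCR and sequenced. Relative association constants were obtained from read-count changes of each RNA species versus the control reaction and normalised to the cognate motif.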
With B1, the binding signal was 0.111 KA relative to UGCAUGU.

For B2, the binding signal is 0.082 KA relative to UGCAUGU. For B3 the value was 0.123 KA relative to UGCAUGU; for B4, 0.0916 KA relative to UGCAUGU. For B5 the value was 0.0612 KA relative to UGCAUGU.

On to B6, for which the binding signal was 0.18 KA relative to UGCAUGU. For the molecule B7, the binding signal was 0.0981 KA relative to UGCAUGU. The same measure for B8: 0.224 KA relative to UGCAUGU. The same measure for B9: 0.387 KA relative to UGCAUGU; for B10: 0.172 KA relative to UGCAUGU; for B11: 0.561 KA relative to UGCAUGU.

In the case of B12, the binding signal was 0.214 KA relative to UGCAUGU. For B13 the value was 0.16 KA relative to UGCAUGU; for B14, 0.146 KA relative to UGCAUGU; for B15, 0.714 KA relative to UGCAUGU. B16: the binding signal was 0.0724 KA relative to UGCAUGU. The same measure for B17: 0.239 KA relative to UGCAUGU; for B18: 0.478 KA relative to UGCAUGU; for B19: 0.101 KA relative to UGCAUGU. For B20 the value was 0.107 KA relative to UGCAUGU; for B21, 0.081 KA relative to UGCAUGU. The same measure for B22: 0.0643 KA relative to UGCAUGU; for B23: 0.0596 KA relative to UGCAUGU; for B24: 0.0863 KA relative to UGCAUGU. Regarding B25, the binding signal is 0.0724 KA relative to UGCAUGU. For B26 the value was 0.081 KA relative to UGCAUGU.

As to B27, the binding signal is 0.0795 KA relative to UGCAUGU. For B28 the value was 0.0938 KA relative to UGCAUGU; for B29, 0.13 KA relative to UGCAUGU. For B30 the value was 0.501 KA relative to UGCAUGU; for B31, 0.978 KA relative to UGCAUGU.

As for B32, the binding signal is 0.105 KA relative to UGCAUGU. The same measure for B33: 0.075 KA relative to UGCAUGU; for B34: 0.576 KA relative to UGCAUGU. As for B35, the binding signal was 0.0801 KA relative to UGCAUGU.
